Screens as filed in PubChem.
TRHR ag: activates the human TRH receptor; TRHR cells, calcium flux fluo-8, FDSS agonist mode; 0.18% of 360,000 active; activation, % at 2 µM; also: 0% is about no effect
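Agonist-mode FDSS calcium read (Ex 480/Em 530, 1 s cycles) in 1536-well TRHR cells with fluo-8 dye, after 10-cycle baseline and 23 nL compound addition; TRH at EC20 (10 nM final) added afterwards for the enhancer phase.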
D1 ag: agonists of human D1 dopamine receptor. HEK293 T-REx D1 cells, calcium flux, agonist mode. activation, % at 2 µM. 1% of 360,000 active. P21728; also: 0% is about no effect
Target sequence (P21728 whole entry, looked up): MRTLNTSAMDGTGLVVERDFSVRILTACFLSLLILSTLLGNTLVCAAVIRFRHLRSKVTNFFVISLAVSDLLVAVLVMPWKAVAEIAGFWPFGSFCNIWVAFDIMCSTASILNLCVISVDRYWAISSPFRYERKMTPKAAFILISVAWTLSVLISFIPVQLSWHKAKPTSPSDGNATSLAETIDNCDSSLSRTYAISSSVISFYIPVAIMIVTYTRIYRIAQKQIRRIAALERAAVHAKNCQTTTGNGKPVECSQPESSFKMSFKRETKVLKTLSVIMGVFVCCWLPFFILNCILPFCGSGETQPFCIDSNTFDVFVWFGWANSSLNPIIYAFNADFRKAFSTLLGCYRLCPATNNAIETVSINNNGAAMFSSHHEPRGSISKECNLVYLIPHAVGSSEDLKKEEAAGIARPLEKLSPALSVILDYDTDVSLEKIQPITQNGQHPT
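Agonism was scored from calcium flux recorded over 180 s (1 read/s) after pintool compound addition, following a 10-cycle baseline. Cells were inducible force-coupled HEK293 TREx D1, plated overnight at 30 C and loaded with no-wash calcium dye.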
TRHR enhancer: allosterically enhances the human TRH receptor; TRHR cells, fluo-8 calcium fluorescence, EC20 TRH enhancement; AID 493056; P34981; enhancement, % at 2 µM; 0.66% of 360,000 active; in the data active = enhancement above about 30%; also: 0% is about no effect
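Enhancer read-out: after compound pinning and an initial kinetic agonist-mode read, an EC20 of TRH (10 nM final) was injected and fluo-8 calcium signal (Ex 480/Em 530) followed at 1 s/cycle for 100 cycles in TRHR-expressing cells.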
D1 potentiator: potentiators of human D1 dopamine receptor; HEK293 TREx D1 cells, calcium flux, dopamine EC20 potentiation; potentiation, % at 10 µM; P21728; 0.036% of 360,000 active; AID 504651; in the data active = potentiation above about 30%; also: 0% is about no effect
D1 antag: human D1 dopamine receptor antagonism; 3.2% of 360,000 active; P21728; HEK293 TREx D1 cells, calcium flux, dopamine EC80; active compounds read low; AID 504652; activity change, negative = inhibition, % at 10 µM; in the data active = activity change below about -30%; also: % is scaled to controls: 0 for no effect and ±100 for the full control effect
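Cells carrying a force-coupled, tetracycline-inducible human D1 receptor report calcium flux. Each well gets a 10 s baseline, compound with 180 s monitoring, then an EC80 dopamine stimulus with a second 180 s kinetic read.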
Numbers without * were called inactive; ! = not confirmed by another sample. Rows were chosen to be rich in hits. Some 4.7% of all compounds tested hit in one or more screens of this group. Rule as the data show it, unless noted: active = activation above about 30%; inactive = the rest.

SMILES	TRHR ag	D1 ag	TRHR enhancer	D1 potentiator	D1 antag
CC(C)(C)c1ccc(S(=O)(=O)NCc2nc3cccnc3n2Cc2ccccc2Cl)cc1	0	2	-1	4	20
O=C(CN1C(=O)C2C3CCC(C3)C2C1=O)OCC(=O)c1cccc([N+](=O)[O-])c1 (stereo not given)	0	14	-1	-6	-33*
CCC1CN(CC(=O)NCc2cccc(Br)c2)c2ccccc2S1 (stereo not given)	1	1	-7	-4	-35*
COc1ccccc1CNS(=O)(=O)c1ccc(-c2cc(C(F)(F)F)on2)s1	2	33*	2	-2	-3
CC(=O)c1c(C)[nH]c(C(=O)Nc2nc(-c3ccc(-c4ccccc4)cc3)cs2)c1C	0	5	-1	-5	-11
COCCNC(=O)c1c(N)n(-c2ccccc2)c2nc3ccccc3nc12	0	3	1	9	-1
CCc1cc(C(=O)Nc2c(C)nn(Cc3ccc(C)cc3)c2C)no1	-2	-1	3	2	-9
CC(C)NC(=NCc1ccc(Cl)cc1Cl)Nc1ccccc1	15	46*	-2	-5	-12
Cc1cccc(N2CCN(S(=O)(=O)c3ccc4c(c3)CC(=O)N4C)CC2)c1C	0	9	2	-5	-30*!
O=C(Nc1ccc(Cl)cc1)c1ccc2nsnc2c1	0	20	-8	-15	-47*
CC(=O)N1N=C(c2cccc(NS(=O)(=O)c3ccc(C)cc3)c2)CC1c1ccco1 (stereo not given)	0	12	3	-4	-14
COc1ccc(OCC(O)CNC(C)c2ccccc2)cc1 (stereo not given)	2	18	7	1	-4
CCOC(=O)C1=C(C)N=c2s/c(=C/c3ccc(OCC(=O)O)cc3)c(=O)n2C1c1ccc(SC)cc1 (stereo not given)	19	30*	-1	-7	-15
CCOc1ccc(CCNC(=O)Cn2nc(C)n3c(cc4occc43)c2=O)cc1OCC	-1	-1	11	-1	5
Cc1ccc(NC(=O)CN(C)C(=O)COC(=O)CNS(=O)(=O)c2ccc(Br)cc2Cl)cc1	8	7	-4	-14	-34*
Cc1ccc2c(c1)N(S(=O)(=O)c1ccc(F)cc1)C(C(C)(C)C)CO2 (stereo not given)	0	6	-1	8	-40*
Cc1cc(C)nc(NC(=NCCc2c[nH]c3ccccc23)NC(=O)C(C)(C)C)n1	0	3	2	-18	-55*
O=C(CSC1=Nc2ccccc2N=C(c2ccc(F)cc2)C1)Nc1ccc(Cl)cc1	1	5	4	-3	-8
CCC(=O)Nc1ccc(C(=O)Nc2ccc(Br)cc2F)cc1	2	3	40*	-1	1
Cn1c(-c2c(N)n(CCc3ccccc3)c3nc4ccccc4nc23)nc2ccccc21	20	77*	2	-5	11
Cc1ccc(Cn2c(C(=O)O)c(CNC3CCCCCC3)c3ccc(C)cc32)cc1	0	1	-4	-4	18
CC(=O)N1CCN(c2nc(N)c(C#N)c(CC#N)c2C#N)CC1	1	2	1	-11	-65*
C=CCNc1ncnc2c1cnn2-c1ccc(C)cc1C	-1	-1	11	4	17
CCOC(=O)c1ccc(NC(=O)CSc2nccn2Cc2ccc(OC)cc2)cc1	0	3	3	-2	6
Cc1cc(Br)ccc1NC(=O)CNC(=O)c1ccc(-n2cncn2)c([N+](=O)[O-])c1	0	-1	12	-5	-8
SMILES	TRHR ag	D1 ag	TRHR enhancer	D1 potentiator	D1 antag
CN(C)c1ccc(-c2nc3ccccc3n2C)cc1	0	2	-2	-8	-14
CC(=O)N1CCc2cc(S(=O)(=O)NC(Cc3ccccc3)C(=O)Nc3cccc(C)c3)ccc21 (stereo not given)	-1	2	6	-2	-38*
Cc1ccc(/C=N/NC(=O)Cn2cncn2)cc1	1	1	6	0	3
O=C1/C(=C\c2ccco2)SC(=S)N1C1CCCCC1	0	2	9	34*	23
COc1ccccc1N(CC(=O)NCCc1ccccc1)S(C)(=O)=O	0	0	14	-2	19
O=C(NCc1cccs1)c1nn(-c2ccccc2Cl)nc1CO	-2	1	1	-1	-5
